Rows were chosen to be rich in hits. Some 0.45% of all compounds tested hit in one or more screens of this group.
Akt phos inh: blocks phosphorylation of Akt | Neuro2A IGF-stimulated pAkt S473 HTRF, 20 min; active compounds read low | activity change, % for hits at 50 µM | hit rate 0.32% among 360,000; in the data active = activity change below about -80%; inconclusive = mostly about -51% to -80%; note: % is set by controls: 0 for no effect and ±100 for the full control effect
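Neuro2A cells in DMEM with 0.5% FBS, overnight at 37 deg C, given compound at single 50 µM final, then IGF (6 nM final) for 20 min at 37 deg C. Lysed; phospho-Akt Ser473 by HTRF after 24 h, 665/615 ratio.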
ASM inhibitor: inhibitors of human secretory acid sphingomyelinase. AID 504937. hit rate 0.006% among 340,000. Potency, µM (titrated, usually from 57.5 µM), for inactives: at the highest dose activity change, negative = inhibition, usual class: inhibitors. P17405. placental ASM, HMU-PC fluorogenic substrate, 60 min; active = well fitted inhibition curve with a large enough effect; inconclusive = small, poorly fitted or top-dose-only effect; inactive = no such curve, though single readings can be large or run the other way; note: potency is the fitted concentration of half-maximal effect
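Human placenta-derived ASM enzyme was preincubated with compound for 10 minutes at room temperature, then given fluorogenic substrate HMU-PC0 (9 uM final) for 60 minutes at 37 °C; a pH 10 stop preceded fluorescence reading at Ex 386/Em 447 nm.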
CXXC DNA block: MLL CXXC-DNA interaction inhibition. Potency, µM (highest dose often 115 µM), without a hit: top-dose activity change, negative = inhibition, actives largely listed as inhibitors. hit rate 0.037% among 290,000. Q03164. AID 2662. MLL-CXXC / FITC-HOXA9 DNA fluorescence polarization; active = well fitted inhibition curve with a large enough effect in the polarisation, with a control signal flat, not every such curve was filed as active; inconclusive = small, poorly fitted or top-dose-only effect, or effect the other way, or a change in a side signal; inactive = no such curve, though single readings can be large or run the other way; the % refers to the polarisation; note: potency is the fitted concentration of half-maximal effect
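Steps: dispense CXXC domain solution (7 uM) → pin compounds or unlabeled HOX-A9 DNA control → 5 min ambient → add FLSN-HOX-A9 solution (50 nM) → spin → 30 min ambient → fluorescence polarization. Tris pH 7.5/NaCl/DTT/BSA buffer.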
Menin MLL FP TR: displaces Texas Red mutant MLL peptide from human menin | Potency, µM (top dose mostly 61.6 µM), without a hit: at the highest dose FP activity change, negative = inhibition, hits mostly inhibitors | Menin + Texas Red MLL mutant peptide, fluorescence polarization | hit rate 0.23% among 270,000 | O00255 | AID 1768; active = well fitted inhibition curve with a large enough effect in the polarisation, with a control signal flat, not every such curve was filed as active; inconclusive = small, poorly fitted or top-dose-only effect, or effect the other way, or a change in a side signal; inactive = no such curve, though single readings can be large or run the other way; the % refers to the polarisation; note: potency is the fitted concentration of half-maximal effect; % of control where 0% means no effect
Target sequence (O00255 whole entry, looked up): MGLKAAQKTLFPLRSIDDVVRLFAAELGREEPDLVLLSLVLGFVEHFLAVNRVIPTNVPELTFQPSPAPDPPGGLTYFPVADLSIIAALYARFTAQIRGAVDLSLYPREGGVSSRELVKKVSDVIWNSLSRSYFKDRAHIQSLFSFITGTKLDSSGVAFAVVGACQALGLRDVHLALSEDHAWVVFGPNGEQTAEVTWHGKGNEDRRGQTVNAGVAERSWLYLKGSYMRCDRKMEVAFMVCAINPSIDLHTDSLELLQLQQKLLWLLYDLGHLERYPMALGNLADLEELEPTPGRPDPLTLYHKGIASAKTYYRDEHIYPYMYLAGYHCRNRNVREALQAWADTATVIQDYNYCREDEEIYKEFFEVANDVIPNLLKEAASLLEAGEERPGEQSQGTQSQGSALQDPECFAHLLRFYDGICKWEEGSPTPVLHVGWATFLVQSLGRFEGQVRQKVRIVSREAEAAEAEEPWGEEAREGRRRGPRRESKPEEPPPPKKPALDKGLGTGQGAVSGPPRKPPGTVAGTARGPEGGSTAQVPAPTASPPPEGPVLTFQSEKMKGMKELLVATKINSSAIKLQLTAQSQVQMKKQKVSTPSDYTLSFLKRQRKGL
Menin MLL FP FL: inhibitors of human menin-MLL interaction, wild-type MLL peptide; FP activity change, % at 61.4 µM; Fluorescence polarization, fluorescein-MLL peptide displacement from menin; 290,000 tested, under 10 active; AID 1766; active = well fitted curve in the direction sought with a large enough effect in the polarisation, not every such curve was filed as active; inconclusive = small, poorly fitted or top-dose-only effect, or effect the other way, or a change in a side signal; inactive = no such curve, though single readings can be large or run the other way; the % refers to the polarisation; note: % of control where 0% means no effect
MBNL1 CUG block: MBNL1-poly(CUG) RNA binding inhibition; Q9NR56; TR-FRET MBNL1-His/biotin-(CUG)12 binding, 665/545 ratio; Potency, µM (series often up to 57.5 µM), inactives show at the top dose activity change, negative = inhibition, usual class: inhibitors; hit rate 0.036% among 280,000; AID 2675; active = well fitted inhibition curve with a large enough effect in the signal ratio, with a control signal flat, not every such curve was filed as active; inconclusive = small, poorly fitted or top-dose-only effect, or effect the other way, or a change in a side signal; inactive = no such curve, though single readings can be large or run the other way; the % refers to the signal ratio; note: potency is the fitted concentration of half-maximal effect; % is set by controls: 0 for no effect and ±100 for the full control effect
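TR-FRET readout: Ex 340 nm, 665/545 nm emission ratio, normalized to buffer-only (basal) and MBNL1-(CUG)12 controls. Complex of MBNL1-His with Biotin-(CUG)12, compounds 92 nM–58 uM, incubated 60 min at room temperature.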
The depositor's hits bear a star; i = inactive; ? = inconclusive; · = no result given.

SMILES | Akt phos inh | ASM inhibitor | CXXC DNA block | Menin MLL FP TR | Menin MLL FP FL | MBNL1 CUG block
Clc1ccc(Sc2cnc3ccccc3n2)cc1 | ? | -5% | 2% | -3% | 2 | 41%
Cc1cc(C)c2c3c(c(-c4ccccc4)n2n1)c(=O)n(C)c(=O)n3C | i | 1% | · | · | · | ·
O=C(Nc1nc(-c2ccncc2)cs1)C1c2ccccc2Oc2ccccc21 | i | -12% | 3% | ? | 10 | 6%
COc1ccc(C(=O)Nc2cc(C(C)=O)c(C)oc2=O)cc1 | i | -1% | 8% | 3% | 2 | ?
Cc1ccc(NC(=O)Cn2c(=O)n(CCCCC(=O)NCc3ccco3)c(=O)c3ccccc32)cc1 | -113%* | -6% | 13% | 0% | 0 | -5%
COC(=O)CCCC[C@H]1SC[C@H]2NC(=O)N[C@]21O | · | · | 2% | 4% | 0 | 0.32µM*
Cc1csc(NC(=O)c2ccccc2O)n1 | -99%* | 103% | 2% | 1% | 1 | -10%
Cc1nnc(SCc2cc(=O)n3[nH]cnc3n2)s1 | i | 9% | 0% | -15% | -1 | -5%
CCC(C)(C(=O)NC1CCCCC1)N(Cc1ccco1)C(=O)c1ccccn1 (stereo not drawn) | -107%* | 2% | -1% | 0% | 2 | 0%
CNc1cc(CS(=O)c2ccccc2)nc(-c2ccccc2)n1 (stereo not drawn) | -123%* | -3% | -1% | -16% | 3 | -7%
Cc1cc(C)n(CNc2nc(C(F)(F)F)cs2)n1 | i | 1% | 0% | 8% | 3 | 17%
O=C(Nc1ccc(F)cc1)Nc1cccc(Br)c1 | i | -1% | · | · | · | ·
COc1ccc(-c2nnc3n2N=C(C)CS3)cc1 | -84%* | 3% | -4% | 11% | 3 | -1%
COc1cc(NC(=O)c2ccc3c(c2)OCO3)ccc1NC(=O)C(C)C | -115%* | -3% | 11% | 2% | 2 | -4%
O=C(c1ccc(F)cc1)N1CCN(C2CCC(c3ccccc3)CC2)CC1 (stereo not drawn) | i | 4% | 0% | ? | -4 | -13%
COc1ccc(CC(=O)N(C)C2CCCCC2)cc1S(=O)(=O)N1CCOCC1 | i | -1% | -2% | -26% | -1 | -4%
Cc1ccc(-n2cc(C(=O)c3ccc(F)cc3)nn2)cc1Cl | -121%* | 4% | -15% | -16% | 1 | ?
Cc1cccc2cc(CN(Cc3nnnn3C3CCCCC3)C3CCCC3)c3nnnn3c12 | -116%* | -7% | 4% | -3% | -2 | 1%
C=C1CCN([C@@H](C)C(=O)NCc2ccc(Cl)cc2)S(=O)(=O)c2ccccc21 | i | -8% | -2% | · | -12 | -2%
COC(=O)c1cc(NC(=O)c2ccccc2)c(=O)oc1/C=C/Nc1ccc(Oc2ccccc2)cc1 | i | 1% | ? | 10µM* | ? | ·
Cc1ccc(CON=C2CCN(c3ncc(C(F)(F)F)cc3Cl)CC2)cc1 | -112%* | -5% | 0% | -1% | 2 | -21%
CCN(CC)S(=O)(=O)c1cccc(-c2nnc(SCc3nnc(-c4ccccc4)o3)n2C)c1 | -99%* | 0% | -18% | -14% | 1 | 7%
Cc1cccc(N(CC(N)=O)C2SC(=O)NC2=O)c1 (stereo not drawn) | -106%* | 4% | -6% | -4% | 1 | -4%
COCCN(CCOC)Cc1cc(=O)oc2ccc3ccccc3c12 | i | · | · | · | · | ·
COc1ccc(C(C(=O)NC2CCCC2)N(C(=O)c2ccco2)c2cc3c(cc2C(C)=O)OCO3)cc1OC (stereo not drawn) | i | -1% | 0% | -1% | -1 | 0%
SMILES | Akt phos inh | ASM inhibitor | CXXC DNA block | Menin MLL FP TR | Menin MLL FP FL | MBNL1 CUG block
O=C(OCc1c(Cl)cccc1Cl)c1ccncc1 | i | -1% | 13% | -6% | -3 | ?
CC(C)OC(=O)CSc1nnc(CNc2nc(-c3ccccc3)cs2)n1C | -103%* | -3% | -6% | -1% | 1 | 8%
Cc1ccccc1NS(=O)(=O)c1ccc(C(=O)NCC(c2ccco2)N(C)C)cc1 (stereo not drawn) | i | 7% | · | · | · | ·
N#Cc1cc(-c2ccc(Cl)cc2)cn(Cc2c(Cl)cccc2Cl)c1=O | -95%* | 212% | 6% | · | -2 | ?
COc1cccc2c1C(=O)c1c(O)c3c(c(O)c1C2=O)CC(O)(C(C)=O)CC3OC1CC(N(C)C)C(O)C(C)O1 (stereo not drawn) | i | -20% | · | · | · | ·
CCn1c(SCC(=O)NCCOC)nc2sc3c(c2c1=O)CCCC3 | -80%* | 2% | -1% | 2% | 3 | 10%
COC(=O)C1=C(C)C(c2ccc(OC)cc2OC)NC(=O)N1 (stereo not drawn) | -117%* | 1% | -4% | 0% | -2 | 5%
CN(C)CCN1C(=O)C(O)=C(C(=O)c2ccco2)C1c1ccccc1F (stereo not drawn) | -121%* | 0% | -1% | -4% | 4 | 0%
C=CCn1c(Sc2nnc(C)s2)nc2c1c(=O)[nH]c(=O)n2C | -124%* | 0% | -2% | 4% | -2 | -6%
CCCCCc1nc(-c2nonc2N)no1 | -120%* | -2% | -14% | 11% | 3 | 5%
Cc1ccc(SCCc2cc[n+](CC(=O)c3ccccc3)cc2)cc1 | i | -3% | 5% | -15% | -2 | -8%
Cc1cc(C)cc(-n2nnnc2SCC(=O)Nc2nc(-c3ccc(Cl)cc3)cs2)c1 | i | -2% | -4% | 28µM* | 6 | 15%
CCCCNC(=O)OCCNC(=O)NC | -83%* | 1% | 1% | 18% | 1 | 7%
COC(=O)c1ccc(NC(=O)C2CC(=O)N(c3cc(C)ccc3C)C2)cc1 (stereo not drawn) | -105%* | 3% | -8% | 14% | -3 | 2%
CCCC(c1nnnn1CCC(C)C)N1CCC(C(N)=O)CC1 (stereo not drawn) | i | 5% | -8% | ? | 1 | -2%
COC(=O)c1ccc(NC(=O)C2CC(=O)N(c3ccc(C)cc3)C2)cc1 (stereo not drawn) | i | 2% | 0% | -18% | -2 | -17%
Cc1cc(NC(=O)CSc2nc3ccsc3c(=O)n2CCCCC(=O)O)no1 | i | 1% | -1% | -27% | -1 | 12%
COc1ccccc1N(CC(=O)NC1CCCC1)C(=O)c1csnn1 | -121%* | 0% | 2% | -9% | 0 | ?
CN(Cc1ccccc1)C(=O)c1[nH]cnc1C(=O)Nc1ccc(Br)cc1F | i | · | · | · | · | ·
COc1ccccc1COCC(O)CNCCc1ccc(C(F)(F)F)cc1 (stereo not drawn) | i | -1% | 13% | 22µM* | -7 | 2%

Bioassay records from PubChem BioAssay.
